Experimental findings from PubChem BioAssay (NCI) are described below.

About 83,000 compounds went through this panel and 20% of them were active in at least one assay; those are over-represented in the sample as a whole.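 Compound tested at a single concentration for 48 hours in 96-well plates; a percent growth value below 10 was scored as active.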 A number with no mark means an inactive call. The source made the active and inactive calls.

The subject of this experiment is CAKI-1 renal. Description: NCI-60 one-dose screen, 48 h (100 = growth as untreated, 0 = no growth, -100 = all killed). The following applies: 10 µM unless noted. The protocol: Growth inhibition of the CAKI-1 human tumor cell line is measured as a screen for anti-cancer activity. Cells are grown in 96 well plates and exposed to the test compound for 48 hours. Compounds are tested at a single concentration, which is 10^-5 M for most compounds. The reported endpoint is percent growth (GI% or GIPRCNT), where numbers from 0 - 100% represent growth inhibition, and numbers from -100% - 0 represent cell death. For example, a value of 40 represents 60% growth inhibition. A value of 0 means no net growth occurred over the course of the experiment. A value of -40 indicates 40% of cells at the beginning of the experiment died by the end of the experiment. A value of -100 means all cells are dead at the end of the experiment.
NCI-60 Human Tumor Cell Lines Screen was performed using the standard one-dose NCI protocol, which is described in more detail at https://dtp.cancer.gov/discovery_development/nci-60/default.htm.
Compounds with GIPRCNT values below 10 were considered active. Activity score was based on GIPRCNT using the following formula: […]
Score is 0 for GIPRCNT values of 100 or above, 50 for GIPRCNT values of 0, and 100 for GIPRCNT values of -100.
For `C=C1CC[C@@H]2[C@]3(C)COC(c4ccco4)O[C@@H]3CC[C@@]2(C)[C@@H]1C/C=C1/C(=O)OCC1OC(C)=O` (stereo not given in full), the growth was 36.1%.
Turning to `CCC(C)(C)c1ccc(OCCCCN2CCN(c3ccncc3)CC2)cc1`, the growth was 43.5%.
The value for `O=c1[nH]c(=O)c2c(-c3cc4ccccc4oc3=O)ccnc2[nH]1` was 48.1%; that for `COc1ccc2[nH]cc(-c3nnc(N)nc3-c3c[nH]c4ncc(Br)cc34)c2c1` was 70%.
The value for `Cn1cc(-c2cc(N)n3nc(-c4c[nH]c5ccccc45)cc3n2)c2cccnc21` was 23.9%; that for `C=Cn1cc(C(=O)O)c(=O)c2cc(F)c(N3CCN(c4nccc(-c5nccs5)n4)CC3)cc21` was -37.1% (active).
The value for `C#CCOc1cc(N(CC)CC)ccc1C(C(=O)NC(C)(C)C)N(C(=O)C1CCc2cc(F)ccc2O1)c1ccc(Br)cc1` (stereo not given) was 58.7%; that for `COc1cc(-c2cc(-c3cccc(OCC(=O)O)c3)[nH]c(=O)c2C#N)cc(OC)c1OC` was 82.2%.
On to `O=C(Nc1ccccc1)N1CCN(c2cc(-c3cn(-c4ccccc4)nc3-c3cccc(O)c3)ccn2)CC1`, for which the growth is 70.3%.
In the case of `Cn1cc(-c2cc3nc(-c4cn(C)c5ncccc45)cc(N)n3n2)c2cc(Cl)ccc21`, the growth is -46.9% (active).
As to `CCCCSc1nc(Nc2ccc(S(N)(=O)=O)cc2)c(C#N)c(-c2ccc(Cl)cc2)n1`, the growth is 55%.
The value for `O=C(O)c1cccc(-c2ccc(/C=N/NC(=O)c3[nH]c4ccc(Br)cc4c3-c3ccccc3)s2)c1` was 74.7%.
The value for `COc1ccc(NC(=O)[C@@H](N)Cc2ccccc2)cc1C(=O)Nc1cccc(C2CC(=O)c3c(cc(OC)c(OC)c3OC)O2)c1` (stereo not given in full) was 54.1%; that for `COc1cc2c3c(n(CCCN4CCC[C@@H]4CO)c(=O)c2cc1OC)-c1cc2c(cc1C3=O)OCO2` was -94.6% (active).
Under `N=C1N=C(SCc2nc3ccccc3[nH]2)NC(=O)/C1=C/c1ccc(Cl)cc1` stands 85.9%.
Turning to `COc1ccc(-c2nc(SCC(C)C)nc(NCCc3c[nH]c4ccccc34)c2C#N)cc1`, the growth was 54.1%.
As to `Nc1nc(-c2ccccc2)c(N=Nc2ccc([N+](=O)[O-])cc2Cl)s1`, the growth was 81.2%.
Under `Cc1ccc(-c2nnc3ccc(N/N=C/c4ccccc4)nn23)cc1` stands 83.3%; under `C/C(=N\N=C1/C(=O)Nc2ccc(Cl)cc21)c1ccc2c(c1)Nc1ccccc1S2`, 6.63% (active); under `COc1cc2c(c(OC)c1OC)C(=O)CC(c1cccc(NC(=O)c3cccc(NC(=O)[C@H](C)NC(=O)OC(C)(C)C)c3)c1)O2` (stereo not given in full), 42.2%.
Turning to `C#CCOc1ccc(/C=N/Nc2nc(-c3ccc(F)cc3)cs2)cc1OC`, the growth was 56.2%.
As to `Cc1ccc([C@H]2C(C(=O)c3ccc(Cl)cc3)C3(N[C@@H]2c2ccccc2)C(=O)Nc2ccccc23)cc1` (stereo not given in full), the growth is 32%.
Under `CC1=C(C(=O)c2ccccc2)C(c2cccc3ccccc23)n2c(nc3ccccc32)N1` (stereo not given) stands 55.7%.
Under `CCN(CC)c1ccc(/C=N/Nc2nc(-c3ccc(Br)cc3)cs2)c(O)c1` stands 55.1%; under `C[C@H](Nc1nc(NCCc2ccccc2)nc2ccccc12)c1ccccc1`, -85.9% (active); under `COc1ccc(N2N=C(c3ccc4c(c3)OCO4)CC2c2cccc(NC(=O)CCCNS(=O)(=O)c3ccc(F)cc3)c2)cc1` (stereo not given), 49%.
As for `C=C1CCC2C3(C)COC(c4ccccc4F)OC3CCC2(C)C1CC(O)C1=CCOC1=O` (stereo not given), the growth is 66%.
The value for `COc1ccc(C2=NN(c3ccccc3)C(c3ccc(OCc4ccccc4)c(OC)c3)C2)cc1OC` (stereo not given) was 88.7%; that for `COc1ccc(C(SCCNCc2cc(N(C)C)ccn2)(c2ccccc2)c2ccccc2)cc1` was 11.3%.
Under `Cc1ccc(NC(=O)[C@]23CCC(C)(C)CC2C2=CCC4[C@@]5(C)C[C@@H](O)[C@H](O)[C@@](C)(CO)C5CC[C@@]4(C)[C@]2(C)CC3)cc1` (stereo not given in full) stands 29.2%.
The value for `COc1c(F)ccc(C(=O)Nc2ccc3nc(NC(=O)C4CCCN(S(=O)(=O)c5ccc(C#N)cc5)C4)sc3c2)c1F` (stereo not given) was 90.6%; that for `CC(C)c1sc(NC(=O)c2cc(NC(=O)c3cc(NC(=O)c4nccn4C)cn3C)cn2C)nc1C(=O)NCCCN(C)C` was 102%.
In the case of `N/C(=N\c1nc2ccccc2s1)NC(=O)Nc1ccc(Cl)cc1Cl`, the growth was -87.7% (active).
Under `Clc1cccc(N/N=C/c2c[nH]c3ccc(Br)cc23)n1` stands 11.7%; under `COc1cc(-c2nc3ccc(C)cc3[nH]2)ccc1OCc1nnc(-c2ccc(Br)cc2)o1`, 44.6%.
The value for `CN(C)c1nc(NCCNS(=O)(=O)c2ccc(C(=O)/C=C/c3ccc(F)cc3)cc2)nc(Nc2ccc(F)cc2)n1` was -51.9% (active).
Under `CC(C)c1ccc2c(N)c(C(=O)Nc3ccc(C(F)(F)F)cn3)sc2n1` stands 55.2%; under `CC(C)(C)OC(=O)/C=C/c1cccc2c1C(=O)NC(C)(c1cc3cc(Cl)ccc3oc1=O)N2` (stereo not given), 42.4%.
`COc1cc2c(c(OC)c1OC)C(=O)CC(c1cccc(NC(=O)c3cccc([N+](=O)[O-])c3)c1)O2` (stereo not given): the growth is 22.1%.
Under `COc1cc2c(c(OC)c1OC)C(=O)CC(c1cccc(NC(=O)c3cc(NC(=O)[C@@H](N)CO)ccc3C)c1)O2` (stereo not given in full) stands 99.9%.
